# Compounds without any hit were thinned out: in the full panel of roughly 83,000, 20% have a hit.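 How to read the values: 0–100, growth inhibition (40 = 60% inhibited); 0, no net growth; -100 to 0, cell death (-40 = 40% of starting cells died; -100 = all dead).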 The source made the active and inactive calls.
# Test system: HCC-2998 colon
# Assay: NCI-60 one-dose screen, 48 h (100 = growth as untreated, 0 = no growth, -100 = all killed)
# Conditions: 10 µM unless noted
# Method: Growth inhibition of the HCC-2998 human tumor cell line is measured as a screen for anti-cancer activity. Cells are grown in 96 well plates and exposed to the test compound for 48 hours. Compounds are tested at a single concentration, which is 10^-5 M for most compounds. The reported endpoint is percent growth (GI% or GIPRCNT), where numbers from 0 - 100% represent growth inhibition, and numbers from -100% - 0 represent cell death. For example, a value of 40 represents 60% growth inhibition. A value of 0 means no net growth occurred over the course of the experiment. A value of -40 indicates 40% of cells at the beginning of the experiment died by the end of the experiment. A value of -100 means all cells are dead at the end of the experiment.
# NCI-60 Human Tumor Cell Lines Screen was performed using the standard one-dose NCI protocol, which is described in more detail at https://dtp.cancer.gov/discovery_development/nci-60/default.htm.
# Compounds with GIPRCNT values below 10 were considered active. Activity score was based on GIPRCNT using the following formula: […]
# Score is 0 for GIPRCNT values of 100 or above, 50 for GIPRCNT values of 0, and 100 for GIPRCNT values of -100.
row,SMILES,growth
1,N#Cc1nc(-c2ccccc2)oc1S(N)(=O)=O,110% (inactive)
2,NS(=O)(=O)c1cccc(Nc2nc(SCC(=O)c3ccc(Br)cc3)nc3ccccc23)c1,86.1% (inactive)
3,CCOc1ccc([C@H]2C(C(=O)c3ccc(Cl)cc3)C3(N[C@@H]2c2ccccc2)C(=O)Nc2ccc(Br)cc23)cc1 (stereo not given in full),0.672% (active)
4,CS(=O)(=O)c1ccc(-c2nc3ccccn3c2/C=N/Nc2nc(-c3ccc(Cl)cc3)cs2)cc1,125% (inactive)
5,CNC(=O)c1cc(-c2ccc(NC(=O)Nc3ccc(N4CCN(C)CC4)c(C(F)(F)F)c3)cc2)nc2cccnc12,-94.9% (active)
6,N[C@@H](Cc1cn(-c2ccnc3ccccc23)nn1)C(=O)O,104% (inactive)
7,O=C(CCN1C(=O)/C(=C/c2ccccc2)SC1=S)N1CCOCC1,112% (inactive)
8,Cc1ccc2ccc3ccc(C)nc3c2n1.Cc1ccc2ccc3ccc(C)nc3c2n1.Oc1c(Cl)cc(Cl)c2ccc(CN3CCCCC3)nc12.[Ru],-90.1% (active)
9,Nc1ncc(-c2ccc3ncnc(N4CCc5cc(F)c(Cl)cc54)c3c2)cc1CO,8.47% (active)
10,COc1cc(/C=C/C(=O)c2ccc(C(F)(F)F)cc2)ccc1Oc1nc(NCCO)nc(N2CCOCC2)n1,104% (inactive)
11,O=c1[nH]c2ccccc2cc1CSc1ccccc1Nc1nccc(-c2ccc(C(F)(F)F)cc2)n1,90.4% (inactive)
12,Nc1cc(-c2c[nH]c3ccc(F)cc23)nc2cc(-c3c[nH]c4ccc(F)cc34)nn12,72.5% (inactive)
13,C#Cc1nc(C2=C(C)C(OC(C)=O)/C(=N/OC(C)=O)C2)cs1 (stereo not given),105% (inactive)
14,COc1cc(/C=C/C(=O)c2cc(OC)c(OC)c(OC)c2)ccc1Oc1nc(NCCO)nc(N2CCOCC2)n1,-17.5% (active)
15,CCN1CCN(S(=O)(=O)c2oc(-c3ccc(Cl)cc3)nc2C#N)CC1,115% (inactive)
16,CN(C)S(=O)(=O)c1oc(-c2ccccc2)nc1C#N,108% (inactive)
17,c1ccc2c(NCCCn3ccnc3)c3oc4ccccc4c3nc2c1,0.465% (active)
18,COc1cc2nc(-c3ccc(C(F)(F)F)cc3)cc(OCCCNCC3CCCO3)c2cc1OC (stereo not given),54.4% (inactive)
19,Cc1ccc(C(=O)Nc2cccc(C(F)(F)F)c2)cc1Nc1nc(-c2cnccn2)nc2c1cnn2C,47.9% (inactive)
20,OC1CCN(CCCOc2c3ccccc3nc3c2oc2ccccc23)CC1,-12.4% (active)

row,SMILES,growth
1,COc1cc(OC)c(C2C(Cl)C(=O)N2Nc2ncnc3ccccc23)cc1OC (stereo not given),111% (inactive)
2,O=C1c2c(c3c4cc(Br)ccc4[nH]c3c3ccc4ccccc4c23)C(=O)N1CCO,103% (inactive)
3,N#Cc1c(-c2ccc(Cl)cc2)nc(SCc2ccccc2)nc1N1CCNCC1,-37.3% (active)
4,N#Cc1ccc(/C=N/NC(=O)c2[nH]c3ccc(Br)cc3c2-c2ccccc2)s1,21.8% (inactive)
5,CCCCCCNC(=O)Oc1ccc(/C(=C(/C)c2ccccc2)c2ccc(OCCN3CCCCCC3)cc2)cc1,56.7% (inactive)
6,NS(=O)(=O)c1cccc(Nc2nc(SCC(=O)c3ccc(Cl)cc3)nc3ccccc23)c1,112% (inactive)
7,O=C(c1ccc(Cl)cc1)C1[C@H](c2ccc(Cl)cc2)[C@@H](c2ccccc2)NC12C(=O)Nc1ccc(Br)cc12 (stereo not given in full),13.3% (inactive)
8,O=C(N/N=C/c1ccc([N+](=O)[O-])o1)c1[nH]c2ccc(Br)cc2c1-c1ccccc1,2.07% (active)
9,C[C@@H]1CN(c2ccc3ncc(C#Cc4cncc(C(=O)Nc5ccc(CN6CCN(C)CC6)c(C(F)(F)F)c5)c4)n3n2)C[C@H](C)O1,-30% (active)
10,C#Cc1nc(C2=C(C)/C(=N/OCc3ccccc3)CC2)cs1,99.8% (inactive)
11,CC(=O)Nc1cc(F)cc(-c2ccc3[nH]cc(-c4ccccc4)c3n2)c1,-19% (active)
12,O=C1Nc2ccc(Cl)cc2/C1=C/c1ccc(OCC(=O)c2ccc(Br)cc2)cc1,99.5% (inactive)
13,COC(=O)C(C)NS(=O)(=O)/N=C1\NC(=O)NC1=C(Cl)Cl (stereo not given),113% (inactive)
14,C=CCn1c(SCC(=O)c2ccc(Br)cc2)nnc1-c1c[nH]c2ccccc12,104% (inactive)
15,Cc1c(Nc2nnc(SCC(=O)Nc3sc4c(c3C#N)CCCC4)s2)c(=O)n(-c2ccccc2)n1C,115% (inactive)
16,O=C(CSc1nc2sc3c(c2c(=O)n1-c1ccc(Cl)cc1)CCCC3)N/N=C/c1ccc(F)cc1,112% (inactive)
17,Clc1ccc(Cc2nnc3sc(-c4cccnc4)nn23)cc1,105% (inactive)
18,CC(=O)Oc1ccccc1C(=O)Nc1cc(C(C)C)ccc1C,20.5% (inactive)
19,NS(=O)(=O)c1ccc(Nc2nc(SCC(=O)c3ccc(Cl)cc3)nc3ccccc23)cc1,123% (inactive)
20,COC(=O)C(Cc1ccccc1)NS(=O)(=O)/N=C1\NC(=O)NC1=C(Cl)Cl (stereo not given),113% (inactive)
